Holding throughout (assay type): functional
For experiment [1], the system named is Plasmodium falciparum. The experiment is described as follows: GSK_TCMDC: Inhibition of Plasmodium falciparum 3D7 in whole red blood cells, using parasite LDH activity as an index of growth. Test compounds present at 2uM.
Experiment [2] deals with Plasmodium falciparum. The experiment is described as follows: GSK_TCMDC: Inhibition of Plasmodium falciparum Dd2 in whole red blood cells, using parasite LDH activity as an index of growth. Test compounds present at 2uM.
The next experiment has as its system HepG2. The experiment is described as follows: GSK_TCMDC: Percent inhibition of human HepG2 cell line. Test compounds present at 10uM.

The Inhibition is how much of the control response was suppressed. A low value points to a weak effect. As for `CN1CC[C@@H](Oc2cc(Nc3nc(-c4ccc(C#N)cc4)cs3)ccc2Cl)C1.Cl`, the Inhibition with Plasmodium falciparum [1] is reported as 99%; with Plasmodium falciparum [2] it was 24%; with HepG2, 12%.
As to `Cc1ccnc2nc(C(=O)Nc3cc(Cl)ccc3N3CCOCC3)nn12`, the Inhibition in the experiment on Plasmodium falciparum [1] is given as 84%; in the experiment on Plasmodium falciparum [2], 63%; in the experiment on HepG2, 0%.
For the compound `CCC(C)(C)C1CCc2nc(N)nc(N)c2C1.Cl` (configuration not stated), the Inhibition in the experiment with Plasmodium falciparum [1] is 95%; with Plasmodium falciparum [2], 97%; in the experiment with HepG2 it was 71%.
As to `CN(CCCCNC(=O)c1cc2ccccc2[nH]1)C1CC2(CCN(C(=O)OC(C)(C)C)CC2)c2ccccc21` (configuration not stated), the Inhibition is 86% with Plasmodium falciparum [1], 75% with Plasmodium falciparum [2] and 12% with HepG2.
In the same order, the values of `FC(F)(F)c1ccc2[nH]c(-c3cccc(-c4ccc(CNCc5cnn(-c6ccccc6)n5)cc4)c3)nc2c1.O=C(O)C(F)(F)F` are 100%, 67% and 14%.
In the same order, the values of `Cn1cccc1C(=O)Nc1cccc(-c2nn3ccccc3c2-c2ccnc(Nc3ccc4c(c3)OCCO4)n2)c1` are 95%, 27% and 12%.
As to `O=C(Nc1ccc(-c2cccc(-c3nc4cc(F)ccc4[nH]3)c2)cc1)Nc1ccc(F)c(F)c1F`, the Inhibition with Plasmodium falciparum [1] is recorded as 100%; with Plasmodium falciparum [2] it was 98%; in the experiment on HepG2, 70%.
Turning to `Cc1cc(OCc2ccncc2)cc2c1C(=O)CC(C)(C)O2`, the Inhibition in the experiment on Plasmodium falciparum [1] came to 99%; in the experiment on Plasmodium falciparum [2] it was 0%; in the experiment on HepG2, 0%.
`Cc1cccc2nc(-c3ccc(-c4cccc(CNCCCNS(C)(=O)=O)c4)s3)[nH]c12.O=C(O)C(F)(F)F`: the Inhibition turned out to be 99% in the experiment on Plasmodium falciparum [1], 19% in the experiment on Plasmodium falciparum [2] and 20% in the experiment on HepG2.
On the same counts, the results for `COc1cc(NC(=O)c2sc(-c3ccc(Cl)cc3)cc2NC(=O)c2cccnc2)ccc1OCCN1CCCC1` are 94%, 77% and 38%.
In the case of `COc1cc(C(=O)N2CCN(C(C)C)CC2)ccc1CN(C)CCCCN1CCN(c2cccc(Cl)c2Cl)CC1.Cl`, the Inhibition is on record as 100% in the experiment with Plasmodium falciparum [1], 98% in the experiment with Plasmodium falciparum [2] and 79% in the experiment on HepG2.
In the same order, the values of `COc1c(Br)cc(Br)cc1-c1ccc(CN2CC3CCC2CC3)[nH]1.Cl` are 98%, 100% and 91%.
Turning to `COc1c(C2CCN(CCCCNC(=O)c3ccc(-c4ccc(C(=O)C(F)(F)F)cc4)cc3)CC2)ccc2c1CCCC2`, the Inhibition is 81% with Plasmodium falciparum [1], 33% in the experiment on Plasmodium falciparum [2] and 99% with HepG2.
In the same order, the values of `CNCCNCc1ccc(-c2ccc(-c3nc4cc(F)ccc4[nH]3)s2)cc1.O=C(O)C(F)(F)F` are 99%, 55% and 22%.
In the same order, the values of `Cc1cccc(C(=O)Nc2ccnc(N3CCC(N(C)Cc4cccc(C#N)c4)CC3)c2)c1.O=C(O)C(F)(F)F` are 100%, 52% and 5%.
On to `Cc1ccc(C(C)C)c(Oc2cnc(NC(CO)c3ccccc3)nc2N)c1` (configuration not stated), for which the results for the Inhibition in the experiment on Plasmodium falciparum [1], in the experiment with Plasmodium falciparum [2] and in the experiment with HepG2 were 95%, 0% and 27%, respectively.
In the same order, the values of `O=C(NC1CCC1)C1CCN(C(c2ccc(Cl)cc2)c2ccc(Cl)cc2)CC1` are 95%, 70% and 6%.
`Cc1ccc(NC(=O)N2CCCN(CCCCCNC(=O)/C=C/c3ccc(Cl)c(Cl)c3)CC2)cc1`: the figures for the Inhibition in the experiment with Plasmodium falciparum [1], with Plasmodium falciparum [2] and with HepG2 were 99%, 2% and 12%, respectively.
Take `O=C(Nc1ccccc1)N1CCOC(CCN2CCC(F)(F)CC2)(c2ccc(Cl)c(Cl)c2)C1` (configuration not stated): the values for the Inhibition in the experiment on Plasmodium falciparum [1], in the experiment on Plasmodium falciparum [2] and with HepG2 were 100%, 100% and 20%, respectively.
On to `CN1CCC(NCc2ccc(-c3cnc(NCc4ccccc4)nc3)cc2)CC1.O=C(O)C(F)(F)F`, for which the figures for the Inhibition in the experiment on Plasmodium falciparum [1], in the experiment on Plasmodium falciparum [2] and with HepG2 were 91%, 64% and 23%, respectively.
On to `COc1ccccc1NC(=O)Nc1cccc(-c2ccc(-c3nc4cccc(C)c4[nH]3)s2)c1`, for which the Inhibition is recorded as 100% in the experiment on Plasmodium falciparum [1], 46% with Plasmodium falciparum [2] and 19% in the experiment with HepG2.
In the same order, the values of `COc1ccc(-c2cc(-c3nc4cc(C(=O)N5CCOCC5)ccc4[nH]3)c(=O)n(C)c2)cc1OC.O=C(O)C(F)(F)F` are 93%, 95% and 6%.
Regarding `Cc1cc(N(C)C)nc(Nc2ccc(NC(=O)COc3ccccc3)cc2)n1`, the Inhibition is listed as 100% with Plasmodium falciparum [1], 67% in the experiment on Plasmodium falciparum [2] and 15% in the experiment on HepG2.
With `CCCCCCN1CCCN(Cc2ccc(C(=O)Nc3ccc(Cl)cc3)cc2)CC1.O=C(O)C(F)(F)F`, the Inhibition in the experiment with Plasmodium falciparum [1] is recorded as 89%; with Plasmodium falciparum [2] it was 54%; in the experiment on HepG2 it was 50%.
Take `CC(C)c1ccc(S(=O)(=O)N(c2ccc3c(c2)OCO3)C2CCN(Cc3ccccc3)C2)cc1` (configuration not stated): the Inhibition in the experiment on Plasmodium falciparum [1] was determined as 100%; with Plasmodium falciparum [2], 92%; in the experiment with HepG2 it was 1%.
On the same counts, the results for `O=C(Nc1ccc(OC(F)(F)F)cc1)Nc1ccc([N+](=O)[O-])cc1` are 100%, 100% and 41%.
In the same order, the values of `Cc1ccc2c(=O)cc(CCc3cccc(F)c3F)n(CC(=O)N(Cc3ccc(-c4ccc(C(F)(F)F)cc4)cc3)C3CCN(C)CC3)c2n1.O=C(O)C(O)C(O)C(=O)O` are 86%, 76% and 49%.
For the compound `O=C(Nc1ccc(C(F)(F)F)cc1)NC1CCN(c2ccnc3ccccc23)C1.O=C(O)C(F)(F)F` (configuration not stated), the Inhibition in the experiment on Plasmodium falciparum [1] was found to be 100%; in the experiment with Plasmodium falciparum [2] it was 89%; with HepG2, 13%.
`COc1ccc(CCN(C)CCOc2ccc(NC(=O)c3cccc4cc5ccccc5nc34)cc2)cc1OC`: the Inhibition in the experiment on Plasmodium falciparum [1] was found to be 100%; in the experiment with Plasmodium falciparum [2], 99%; in the experiment with HepG2, 37%.
